From the supplement of paper PMC6555819

Legend:
Test in all cases: PBM binding z-score (relative to random genomic background probes); higher = stronger binding; sequences stand for … in GC…GCGATTGACAGCGTAGAATGAAGG
[1] = tested on: FXR:RXRa (NR concentration 270 nM, RXRa partner concentration 90 nM)
Outline: (§1)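 On custom Agilent 4×180K arrays, double-stranded probes with 34-nt variable regions carried direct-repeat seeds, single-nucleotide variants, half-site ablations or random human genomic background. Ligand-free nuclear receptor dimers were applied for 1 h, and binding was read with antibodies against each partner (one per run). Binding z-scores come from regression-normalized fluorescence, with the random background probes as reference.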

[2] = tested on: LXRa:RXRa (NR concentration 270 nM, RXRa partner concentration 90 nM)
Outline: as §1

[3] = tested on: LXRa homodimer (NR concentration 270 nM)
Outline: as §1

[4] = tested on: LXRb:RXRa (NR concentration 270 nM, RXRa partner concentration 90 nM)
Outline: as §1

[5] = tested on: LXRb homodimer (NR concentration 270 nM)
Outline: as §1

[6] = tested on: PPARa:RXRa (NR concentration 270 nM, RXRa partner concentration 90 nM)
Outline: as §1

[7] = tested on: PPARg:RXRa (NR concentration 180 nM, RXRa partner concentration 90 nM)
Outline: as §1

[8] = tested on: PPARg:RXRa 270nM:90nM, anti-RXR (NR concentration 270 nM, RXRa partner concentration 90 nM)
Outline: as §1

[9] = tested on: PPARg:RXRa 30nM:10nM, anti-RXR (NR concentration 30 nM, RXRa partner concentration 10 nM)
Outline: as §1

[10] = tested on: PPARg:RXRa 90nM:30nM, anti-RXR (NR concentration 90 nM, RXRa partner concentration 30 nM)
Outline: as §1

[11] = tested on: PPARg:RXRa DBDmut IVT, anti-RXR (DBD mutation: RXRa K156A/R161A, NR concentration 270 nM, RXRa partner concentration 90 nM)
Outline: as §1

[12] = tested on: PPARg:RXRa IVT, anti-PPARg (NR concentration 270 nM, RXRa partner concentration 90 nM)
Outline: as §1

[13] = tested on: PPARg DBDmut:RXRa IVT, anti-PPARg (DBD mutation: PPARg1 K132A/R137A, NR concentration 270 nM, RXRa partner concentration 90 nM)
Outline: as §1

[14] = tested on: PPARg DBDmut IVT, anti-PPARg (DBD mutation: PPARg1 K132A/R137A, NR concentration 270 nM)
Outline: as §1

[15] = tested on: PPARg homodimer (NR concentration 180 nM)
Outline: as §1

[16] = tested on: PXR:RXRa (NR concentration 270 nM, RXRa partner concentration 90 nM)
Outline: as §1

[17] = tested on: PXR homodimer (NR concentration 270 nM)
Outline: as §1

[18] = tested on: RARa:RXR (NR concentration 270 nM, RXRa partner concentration 90 nM)
Outline: as §1

[19] = tested on: RARa homodimer (NR concentration 270 nM)
Outline: as §1

[20] = tested on: RARb:RXRa (NR concentration 270 nM, RXRa partner concentration 90 nM)
Outline: as §1

Row | Sequence | PBM binding z-score [1] | PBM binding z-score [2] | PBM binding z-score [3] | PBM binding z-score [4] | PBM binding z-score [5] | PBM binding z-score [6] | PBM binding z-score [7] | PBM binding z-score [8] | PBM binding z-score [9] | PBM binding z-score [10] | PBM binding z-score [11] | PBM binding z-score [12] | PBM binding z-score [13] | PBM binding z-score [14] | PBM binding z-score [15] | PBM binding z-score [16] | PBM binding z-score [17] | PBM binding z-score [18] | PBM binding z-score [19] | PBM binding z-score [20]
1 | CTACAAAGGTGAACAAGGTCGTTGATTACTATTC | 2.91 | 2.94 | 0.453 | 3.1 | -0.0435 | 4.39 | 3.3 | 3.46 | 0.912 | 2.84 | 3.31 | 3.77 | 0.982 | 0.418 | 1.57 | 3.89 | 2.18 | 3.61 | 0.686 | 3.63
2 | TCGAGTAGGTTAGGCGGGGCATTCAGCCAACATA | 0.223 | 0.211 | -0.616 | 0.946 | 0.912 | 0.687 | -0.0188 | 0.886 | 0.825 | 0.705 | 1.73 | 1.84 | 0.466 | 0.361 | -0.143 | 0.191 | -0.273 | 0.0737 | -0.554 | 0.48
3 | CCAGACAGGTGATAGGTAACTCAGTCTGGTACGC | -0.225 | -0.0796 | -0.151 | -0.0572 | -0.589 | 0.765 | 1.82 | 2.56 | 0.858 | 1.92 | 0.575 | 0.559 | -0.871 | 0.0703 | 0.624 | -0.293 | -0.225 | 0.152 | 0.246 | 0.0928
4 | CGTCGAAGGTCAAGGTCAGTGAAAGAGACTCGAA | 7.03 | 5.5 | 0.585 | 4.59 | 0.681 | 6.39 | 6.6 | 6.24 | 2.48 | 5.24 | 2.61 | 4.52 | 0.183 | -0.374 | 2.78 | 4.3 | 0.957 | 4.46 | 1.26 | 5.88
5 | ACTAGTTGGTCAGCTGAGGTCACTCACAATTCGG | 2.19 | 2.57 | 1.98 | 2.87 | 0.671 | 3.26 | 1.04 | 1.68 | 0.169 | 1.19 | 1.45 | 2.35 | 0.323 | 0.891 | 1.61 | 4.97 | 1.53 | 3.69 | 0.562 | 3.34
6 | ACAGACAGGTGATGAAGGTATCTCAGGCTATCAT | -0.127 | -0.162 | -0.557 | -0.354 | -0.55 | -0.193 | 0.506 | -0.135 | -0.034 | -0.24 | -0.101 | 0.167 | -0.0054 | -0.542 | 0.117 | -0.369 | 0.175 | -0.241 | -0.481 | 0.0103
7 | TAGCCTCGGTCATGCGGGCCAGTATAGTGTCGGC | 0.522 | 0.28 | -0.0554 | -0.734 | -0.472 | -0.0733 | -0.325 | -0.494 | -0.587 | -0.372 | -0.364 | 0.336 | -0.318 | -0.413 | -0.406 | -0.524 | -0.81 | -0.296 | -0.888 | 2.36
8 | GCTCGGAGGACTAGGTCAGAGCTTTGTCCGTAGA | -0.693 | -0.505 | -1.09 | -0.622 | -1.5 | 0.919 | 0.339 | 1.04 | -1.04 | 0.269 | 2.42 | 2.73 | -1.06 | -1.65 | -0.329 | -0.496 | -0.984 | -0.285 | -1.53 | 1.27
9 | CCTACTGGGCCAAAAAGGTTATTGATGCCGATAA | -0.207 | 0.612 | 0.14 | 1.08 | -0.751 | 2.15 | 0.965 | 1.85 | 0.374 | 1.29 | 3.45 | 2.94 | -0.965 | -0.43 | 0.601 | 0.934 | 0.529 | 1.67 | 0.386 | 1.15
10 | GGAACGAGGGCATTCGAGTTGATAGTATGGCGAT | 1.62 | 1.71 | -0.324 | 0.436 | -0.544 | 1.62 | 1.13 | 1.22 | 0.197 | 0.753 | 3 | 2.29 | -0.142 | -0.408 | -0.115 | 4.11 | 1.45 | 0.744 | 0.0734 | 1.98
11 | CCGACTGGGGCATAACGTTACCATAAGCCAGCCC | -0.396 | -0.323 | -0.401 | -0.205 | -1.06 | 0.0712 | 0.89 | 0.484 | -0.471 | 0.117 | 2.66 | 1.66 | -0.938 | -1.07 | -0.33 | -0.824 | -0.237 | -0.522 | 0.566 | 0.162
12 | GCTATTAGTTGAAAGTGCAACCGAATGATTCTCG | 0.0358 | 0.479 | 0.0569 | 0.177 | 0.0186 | 1.33 | 1.28 | 2.92 | 1.24 | 2.72 | 0.238 | 0.262 | 0.449 | 0.384 | 0.768 | 0.683 | 0.384 | 0.526 | 0.153 | 0.775
13 | CCGCCTGGGGCAAAGGTTACCATACTCAGTACGA | 1.58 | 1.77 | 0.256 | 2.07 | -1.01 | 4.22 | 7.52 | 7.16 | 5.72 | 7.35 | 0.0766 | 3.23 | -0.483 | -0.8 | 2.34 | 2.62 | -0.268 | 4.07 | 0.0335 | 2.47
